Measured values reported in PubChem BioAssay.
Activity calls are given as the source filed them.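 How the source made its calls, unless noted: active means aptamer binding inhibition above 30%, about 3 SD of noise from non-fluorescent compounds; inactive means inhibition at or below 30%.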

Legend:
[1] = AGP1-GFP expression modulators, hit retest, confirmation, cell-based, flow cytometry, S. cerevisiae, cherry picks (AID 2273;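 active means GFP response above 150% of the DMSO level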;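 further: median GFP channel fluorescence over the whole cell population gate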); conditions: S. cerevisiae AGP1-GFP strain, 3 h, at 10 µM
[2] = molecular target: Integrin beta-1 (Homo sapiens) + Integrin alpha-4 (Homo sapiens) (UniProt P13612+P05556); assay: inhibition of HUTS-21 binding to VLA-4, pilot screen, VLA-4 allosteric modulator project, U937 cells, HUTS-21 mAb, flow cytometry, validation set (AID 2674;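 active means inhibition above 50%, about 3 SD of the validation set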;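 further: antibody binding induced by the VLA-4 ligand LDV present at three times its Kd; 0% = LDV ligand with antibody and no compound and 100% = antibody without LDV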); conditions: HUTS-21 LIBS mAb binding, at 6.7 µM, active compounds read high, binding induced by LDV ligand
Chain of Integrin beta-1 (Homo sapiens) + Integrin alpha-4 (Homo sapiens) (P05556 whole entry, looked up): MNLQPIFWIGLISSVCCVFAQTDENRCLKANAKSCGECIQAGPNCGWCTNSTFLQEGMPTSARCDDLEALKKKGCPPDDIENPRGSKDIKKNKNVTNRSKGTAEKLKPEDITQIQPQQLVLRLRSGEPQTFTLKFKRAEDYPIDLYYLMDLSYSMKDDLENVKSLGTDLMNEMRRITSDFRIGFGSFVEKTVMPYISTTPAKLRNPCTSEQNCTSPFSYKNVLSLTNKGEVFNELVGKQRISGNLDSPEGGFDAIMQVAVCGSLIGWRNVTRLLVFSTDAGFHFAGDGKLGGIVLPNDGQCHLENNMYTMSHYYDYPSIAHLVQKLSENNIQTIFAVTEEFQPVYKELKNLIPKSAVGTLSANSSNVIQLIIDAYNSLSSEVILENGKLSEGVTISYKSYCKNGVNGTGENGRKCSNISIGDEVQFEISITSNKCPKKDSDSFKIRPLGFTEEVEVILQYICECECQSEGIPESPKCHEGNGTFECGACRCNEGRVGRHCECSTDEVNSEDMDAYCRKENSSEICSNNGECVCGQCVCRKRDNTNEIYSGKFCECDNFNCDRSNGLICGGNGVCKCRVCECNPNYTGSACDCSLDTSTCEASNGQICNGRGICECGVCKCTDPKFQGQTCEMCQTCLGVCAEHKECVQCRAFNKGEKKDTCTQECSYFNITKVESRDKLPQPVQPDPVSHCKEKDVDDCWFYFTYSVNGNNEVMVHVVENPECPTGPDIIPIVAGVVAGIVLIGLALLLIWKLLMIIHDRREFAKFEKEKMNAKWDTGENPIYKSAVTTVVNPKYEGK
Chain of Integrin beta-1 (Homo sapiens) + Integrin alpha-4 (Homo sapiens) (P13612 whole entry, looked up): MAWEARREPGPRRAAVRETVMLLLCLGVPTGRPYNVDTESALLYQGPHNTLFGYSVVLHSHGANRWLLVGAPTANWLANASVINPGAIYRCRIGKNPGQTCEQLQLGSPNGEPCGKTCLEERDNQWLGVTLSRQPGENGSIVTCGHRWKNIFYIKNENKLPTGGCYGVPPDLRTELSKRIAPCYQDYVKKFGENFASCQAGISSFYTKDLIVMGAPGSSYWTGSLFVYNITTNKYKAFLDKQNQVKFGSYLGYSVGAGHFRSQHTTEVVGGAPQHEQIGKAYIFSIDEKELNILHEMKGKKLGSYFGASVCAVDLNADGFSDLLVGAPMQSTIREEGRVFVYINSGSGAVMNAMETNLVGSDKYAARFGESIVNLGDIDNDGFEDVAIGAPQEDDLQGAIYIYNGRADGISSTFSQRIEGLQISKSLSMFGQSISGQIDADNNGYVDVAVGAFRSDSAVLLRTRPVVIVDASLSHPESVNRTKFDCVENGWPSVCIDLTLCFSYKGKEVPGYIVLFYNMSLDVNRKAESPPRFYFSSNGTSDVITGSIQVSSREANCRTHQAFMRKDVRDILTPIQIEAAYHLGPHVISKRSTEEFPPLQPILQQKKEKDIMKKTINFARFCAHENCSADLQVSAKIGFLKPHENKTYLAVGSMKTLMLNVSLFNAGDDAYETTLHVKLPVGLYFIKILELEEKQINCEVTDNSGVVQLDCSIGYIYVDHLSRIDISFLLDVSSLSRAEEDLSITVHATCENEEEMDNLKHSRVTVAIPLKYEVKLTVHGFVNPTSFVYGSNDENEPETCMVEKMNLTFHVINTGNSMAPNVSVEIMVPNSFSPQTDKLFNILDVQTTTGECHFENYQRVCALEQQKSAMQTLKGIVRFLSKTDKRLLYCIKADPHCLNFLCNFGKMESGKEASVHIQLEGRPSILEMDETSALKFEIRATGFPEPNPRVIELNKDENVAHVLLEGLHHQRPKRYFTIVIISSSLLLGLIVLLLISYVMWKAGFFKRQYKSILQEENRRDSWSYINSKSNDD

[3] = superoxide lowering in aged yeast cells, pilot screen, validation compound set (AID 2706;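 active means superoxide response below 65% of plate, a cut near 3 SD across the whole screen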;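 further: yeast exposed to compound for one week at 30 degrees C before staining; 100% = mean of all compound wells on the same plate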); conditions: S. cerevisiae aging, superoxide DHE fluorescence; at 10 µM; active compounds read low
[4] = molecular target: Beta-adrenergic receptor kinase 1 (Homo sapiens) (UniProt P25098); assay: GRK2 binders displacing RNA aptamer, biochemical, validation, human GRK2, bead flow cytometry (AID 488806); conditions: bead-bound GRK2, FAM-aptamer displacement, at 10 µM, active compounds read high
Chain of Beta-adrenergic receptor kinase 1 (Homo sapiens) (P25098 whole entry, looked up): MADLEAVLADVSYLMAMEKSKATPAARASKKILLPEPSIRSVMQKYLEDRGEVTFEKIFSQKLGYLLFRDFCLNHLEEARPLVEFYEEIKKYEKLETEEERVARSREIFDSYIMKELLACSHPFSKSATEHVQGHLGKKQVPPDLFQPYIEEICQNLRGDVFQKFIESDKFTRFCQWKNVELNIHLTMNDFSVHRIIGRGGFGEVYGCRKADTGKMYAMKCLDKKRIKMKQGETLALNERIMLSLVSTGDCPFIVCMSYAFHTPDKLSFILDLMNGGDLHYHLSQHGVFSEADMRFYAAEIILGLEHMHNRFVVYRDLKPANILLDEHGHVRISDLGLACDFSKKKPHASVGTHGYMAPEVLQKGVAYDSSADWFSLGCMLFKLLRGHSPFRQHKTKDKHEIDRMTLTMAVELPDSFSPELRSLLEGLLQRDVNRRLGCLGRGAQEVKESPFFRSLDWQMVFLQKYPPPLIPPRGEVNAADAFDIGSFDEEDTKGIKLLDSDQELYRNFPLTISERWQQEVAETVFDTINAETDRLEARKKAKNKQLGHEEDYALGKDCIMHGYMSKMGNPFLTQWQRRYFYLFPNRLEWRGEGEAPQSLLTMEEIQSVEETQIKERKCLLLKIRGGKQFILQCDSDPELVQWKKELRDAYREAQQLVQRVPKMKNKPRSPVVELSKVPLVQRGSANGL

[5] = molecular target: Beta-2 adrenergic receptor (Homo sapiens) (UniProt P07550); assay: beta2AR agonists driving receptor internalization, pilot screen, cell-based, FAP fluorogen, flow cytometry, validation set (AID 504459;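 active means percent response above 42, roughly 3 SD of non-fluorescent test compounds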;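 further: agonist-driven loss of surface beta2AR via internalization measured by FAP dye flow cytometry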); conditions: Am2.2-beta2AR cells, FAP surface receptor flow cytometry; at 10 µM; active compounds read high
Chain of Beta-2 adrenergic receptor (Homo sapiens) (P07550 whole entry, looked up): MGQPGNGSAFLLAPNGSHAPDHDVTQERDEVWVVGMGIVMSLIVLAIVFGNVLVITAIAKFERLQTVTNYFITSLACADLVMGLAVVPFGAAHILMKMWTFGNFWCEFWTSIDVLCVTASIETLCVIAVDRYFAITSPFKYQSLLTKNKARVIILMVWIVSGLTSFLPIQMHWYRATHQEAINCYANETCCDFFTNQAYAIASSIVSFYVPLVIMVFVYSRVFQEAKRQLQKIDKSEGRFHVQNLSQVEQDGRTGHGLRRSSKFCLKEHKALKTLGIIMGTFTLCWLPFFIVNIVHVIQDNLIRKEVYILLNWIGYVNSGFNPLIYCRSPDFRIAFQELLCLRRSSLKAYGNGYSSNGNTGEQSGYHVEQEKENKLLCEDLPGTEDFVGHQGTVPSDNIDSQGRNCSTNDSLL

[6] = molecular target: AP-2 complex subunit beta (Homo sapiens) (UniProt P63010); assay: inhibitors of arrestin peptide binding to AP2, pilot screen, biochemical, validation set, GST-AP2 beads, flow cytometry (AID 504541;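 active means inhibition above 54%, about 3 SD of non-fluorescent compounds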;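 further: AP2 carries R879A mutation and is captured from E. coli lysate; bead-bound FITC arrestin peptide fluorescence measuring arrestin peptide binding to AP2; 0% = DMSO wells and 100% = excess unlabeled arrestin peptide control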); conditions: FITC arrestin peptide, at 10 µM, active compounds read high, AP2 beta2 appendage fragment, R879A mutant
Chain of AP-2 complex subunit beta (Homo sapiens) (P63010 whole entry, looked up, the tested form may be a part, one chain of several): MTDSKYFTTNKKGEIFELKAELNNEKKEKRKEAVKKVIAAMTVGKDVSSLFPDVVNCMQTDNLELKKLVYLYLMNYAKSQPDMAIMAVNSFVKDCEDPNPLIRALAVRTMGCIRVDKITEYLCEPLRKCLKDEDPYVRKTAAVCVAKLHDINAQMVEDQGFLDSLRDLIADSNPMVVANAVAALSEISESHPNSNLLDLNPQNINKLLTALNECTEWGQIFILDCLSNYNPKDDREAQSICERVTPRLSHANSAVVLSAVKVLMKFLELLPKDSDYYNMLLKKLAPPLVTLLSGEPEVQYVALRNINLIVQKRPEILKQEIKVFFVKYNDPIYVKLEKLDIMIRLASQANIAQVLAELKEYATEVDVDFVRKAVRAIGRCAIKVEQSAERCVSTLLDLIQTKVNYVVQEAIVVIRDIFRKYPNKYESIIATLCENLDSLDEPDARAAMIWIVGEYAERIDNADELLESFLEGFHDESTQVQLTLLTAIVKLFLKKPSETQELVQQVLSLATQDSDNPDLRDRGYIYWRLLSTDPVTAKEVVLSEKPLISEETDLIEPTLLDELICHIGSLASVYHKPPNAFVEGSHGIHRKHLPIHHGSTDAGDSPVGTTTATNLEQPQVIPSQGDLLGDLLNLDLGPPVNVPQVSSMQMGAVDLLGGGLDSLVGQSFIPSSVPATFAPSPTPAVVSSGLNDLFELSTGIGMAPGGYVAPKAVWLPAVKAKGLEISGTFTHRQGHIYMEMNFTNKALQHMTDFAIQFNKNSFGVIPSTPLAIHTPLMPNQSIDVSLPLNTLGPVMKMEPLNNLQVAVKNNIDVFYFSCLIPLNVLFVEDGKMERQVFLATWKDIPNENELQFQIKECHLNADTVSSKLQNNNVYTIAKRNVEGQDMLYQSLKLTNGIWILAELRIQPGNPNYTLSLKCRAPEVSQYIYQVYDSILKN

[7] = yeast V-ATPase proton transport modulators, S. cerevisiae, pHLuorin, HTS validation (AID 504600; in the data active means response above about 15%;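 further: plate controls were DMSO for no effect and reference compound for full effect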); conditions: S. cerevisiae pHLuorin cytosolic pH, at 10 µM, active compounds read high
[8] = test system: anti-desmoglein-3 scFv antibody binding to human DSG3; assay: inhibitors of anti-DSG3 scFv binding to DSG3, pilot screen, biochemical, validation compound set, bead-based, flow cytometry (AID 588368;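 active means binding below the plate cutoff, the plate median minus 3 SD, with a reading above zero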;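 further: signal is the median channel fluorescence of bead-bound GFP antibody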); conditions: Protein G beads, DSG3-Fc, scFv-GFP binding, at 10 µM, active compounds read low
[9] = inhibitors of fungal efflux pumps CDR1, CDR2, MDR1, pilot screen, validation compound set, multiplex, phenotypic (AID 588506;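 active means efflux inhibition above 0.42, the validation set average plus 4 SD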;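 further: Nile Red retained in cells so higher fluorescence means more efflux inhibition; 0 = negative control wells and 1 = enniatin B 25 µM full block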); conditions: S. cerevisiae pump-expressing triplex, Nile Red efflux flow cytometry; at 10 µM; active compounds read high; the pumps come from Candida albicans
[10] = molecular target: ATP-binding cassette sub-family B member 6 (Homo sapiens) (UniProt Q9NP58); assay: ABCB6 transporter inhibitors, pilot screen, K562-ABCB6 cells, flow cytometry, validation set (AID 588550;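 active means inhibition above the screen-wide mean plus 3 SD, about 51%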;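 further: 0% = DMSO wells and 100% = benzethonium chloride 70 µM positive control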); conditions: K562-ABCB6 porphyrin accumulation, 1 h, at 10 µM, active compounds read high
Chain of ATP-binding cassette sub-family B member 6 (Homo sapiens) (Q9NP58 whole entry, looked up): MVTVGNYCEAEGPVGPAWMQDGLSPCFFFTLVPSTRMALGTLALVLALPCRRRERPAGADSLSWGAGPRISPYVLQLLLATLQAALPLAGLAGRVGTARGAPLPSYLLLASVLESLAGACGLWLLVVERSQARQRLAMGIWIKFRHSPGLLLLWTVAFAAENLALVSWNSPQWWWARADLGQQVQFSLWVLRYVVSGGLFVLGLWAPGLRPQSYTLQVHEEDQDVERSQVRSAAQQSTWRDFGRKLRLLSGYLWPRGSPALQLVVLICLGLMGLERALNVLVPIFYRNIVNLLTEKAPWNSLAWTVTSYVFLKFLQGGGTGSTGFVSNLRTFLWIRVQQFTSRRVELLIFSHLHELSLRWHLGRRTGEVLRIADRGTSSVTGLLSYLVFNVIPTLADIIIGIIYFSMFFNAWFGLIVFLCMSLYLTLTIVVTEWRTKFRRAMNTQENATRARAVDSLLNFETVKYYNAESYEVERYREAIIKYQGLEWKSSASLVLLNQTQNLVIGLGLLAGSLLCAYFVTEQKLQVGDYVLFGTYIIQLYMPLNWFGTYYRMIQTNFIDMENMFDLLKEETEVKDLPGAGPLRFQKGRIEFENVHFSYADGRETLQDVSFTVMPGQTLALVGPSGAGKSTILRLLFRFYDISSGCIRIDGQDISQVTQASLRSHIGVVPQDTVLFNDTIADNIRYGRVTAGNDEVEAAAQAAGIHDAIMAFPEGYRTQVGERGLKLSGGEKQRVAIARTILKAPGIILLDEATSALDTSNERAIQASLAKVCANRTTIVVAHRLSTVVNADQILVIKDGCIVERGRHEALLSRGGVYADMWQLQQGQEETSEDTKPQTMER

[11] = promoters of myeloid differentiation in arrested cells, primary screen, cell-based, GFP/MAC1 double positive, flow cytometry, validation set (AID 588685;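 active means differentiation response of at least 50%, scaled between solvent and reference control, from cells with both markers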;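 further: compound exposure lasts four days before antibody staining and flow analysis; 0% = DMSO wells and 100% = 5 µM fulvestrant positive control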); conditions: ER-HoxA9 marrow cells, active compounds read high, normalized: vehicle 0, fulvestrant 100

c1cnc2c(c1)ccc1cccnc12
inactive: GFP response, % of DMSO [1] 102% | inhibition [2] 19.3% | superoxide response (% of plate) [3] 77.1% | aptamer binding inhibition [4] 8% | response [5] -45.4% | inhibition [6] 10.3% | response [7] 9.34% | binding (% of control) [8] 105% | efflux inhibition (fraction of control) [9] -0.13 | inhibition [10] 4% | differentiation response [11] -0.06%

O=C(NC1CCCCC1)N1CCc2[nH]c3ccccc3c2C1
inactive: GFP response, % of DMSO [1] 96% | inhibition [2] 24.9% | superoxide response (% of plate) [3] 90.3% | aptamer binding inhibition [4] 3% | response [5] 10.8% | inhibition [6] 12.6% | response [7] 13.8% | binding (% of control) [8] 219% | efflux inhibition (fraction of control) [9] 0.27 | inhibition [10] 6% | differentiation response [11] 10.6%

C1COC(NC(C2CC2)C2CC2)=N1
inactive: GFP response, % of DMSO [1] 105% | inhibition [2] 17.1% | superoxide response (% of plate) [3] 96.6% | aptamer binding inhibition [4] 3% | response [5] 3.85% | inhibition [6] 11.9% | response [7] 9.25% | binding (% of control) [8] 98.3% | efflux inhibition (fraction of control) [9] 0.23 | inhibition [10] 6% | differentiation response [11] 0.82%

C[C@]12C[C@H](O)[C@H]3[C@@H](CCC4=CC(=O)CC[C@@]43C)[C@@H]1CC[C@@H]2C(=O)CO
inactive: GFP response, % of DMSO [1] 96.4% | inhibition [2] 31.7% | superoxide response (% of plate) [3] 103% | aptamer binding inhibition [4] 4% | response [5] 4.9% | inhibition [6] -0.36% | response [7] 6.31% | binding (% of control) [8] 104% | efflux inhibition (fraction of control) [9] -0.56 | inhibition [10] 12% | differentiation response [11] 4.91%

C[C@]12CC[C@H]3[C@@H](CCC4=CC(=O)CC[C@@]43C)[C@@H]1CC[C@@H]2C(=O)CO
inactive: GFP response, % of DMSO [1] 92.6% | inhibition [2] -13.9% | superoxide response (% of plate) [3] 104% | aptamer binding inhibition [4] -4% | response [5] -2.3% | inhibition [6] 11.7% | response [7] -4.52% | binding (% of control) [8] 111% | efflux inhibition (fraction of control) [9] -0.02 | inhibition [10] 7% | differentiation response [11] 14.7%

CCCCCCCC(=O)OCC(=O)[C@@]1(O)CC[C@H]2[C@@H]3CCC4=CC(=O)CC[C@]4(C)[C@H]3[C@@H](O)C[C@@]21C
active: efflux inhibition (fraction of control) [9] 0.74
inactive: GFP response, % of DMSO [1] 101% | inhibition [2] 11% | superoxide response (% of plate) [3] 108% | aptamer binding inhibition [4] 4% | response [5] 0.19% | inhibition [6] -9.35% | response [7] 10.5% | binding (% of control) [8] 97.1% | inhibition [10] 14% | differentiation response [11] 5.13%

CN(C)CCN(Cc1ccccc1)c1ccccn1
inactive: GFP response, % of DMSO [1] 103% | inhibition [2] -6.15% | superoxide response (% of plate) [3] 95.6% | aptamer binding inhibition [4] 1% | response [5] 1.51% | inhibition [6] 49.6% | response [7] -5.5% | binding (% of control) [8] 103% | differentiation response [11] -1.64%
active: efflux inhibition (fraction of control) [9] 0.48 | inhibition [10] 113%

O=[N+]([O-])c1cccc2cn[nH]c12
inactive: GFP response, % of DMSO [1] 105% | inhibition [2] -13.9% | superoxide response (% of plate) [3] 117% | aptamer binding inhibition [4] 0% | response [5] -10.1% | inhibition [6] 49.7% | response [7] -6.22% | binding (% of control) [8] 93.6% | efflux inhibition (fraction of control) [9] 0.3 | inhibition [10] 0% | differentiation response [11] 3.28%

CCOC(=O)C(Cc1cc(C(C)=O)ccc1OC(C)C)C(=O)OCC
inactive: GFP response, % of DMSO [1] 90.8% | inhibition [2] -1.3% | superoxide response (% of plate) [3] 91% | aptamer binding inhibition [4] 4% | response [5] -7.47% | inhibition [6] 47% | response [7] -8.56% | binding (% of control) [8] 99.8% | efflux inhibition (fraction of control) [9] -0.09 | inhibition [10] 10% | differentiation response [11] 4.09%

CCCCN(CCCC)CCCOC(=O)c1ccc(N)cc1
inactive: GFP response, % of DMSO [1] 94.5% | inhibition [2] 0.64% | superoxide response (% of plate) [3] 92.8% | aptamer binding inhibition [4] 0% | response [5] -0.26% | inhibition [6] 6.38% | response [7] -2.47% | binding (% of control) [8] 104% | efflux inhibition (fraction of control) [9] 0.05 | inhibition [10] 9% | differentiation response [11] 1.64%

O=C(O)CCNC(=O)c1ccccc1
inactive: GFP response, % of DMSO [1] 104% | inhibition [2] -4.21% | superoxide response (% of plate) [3] 94.8% | aptamer binding inhibition [4] 3% | response [5] 3.62% | inhibition [6] 47.5% | response [7] -1.09% | binding (% of control) [8] 98.7% | differentiation response [11] 26.2%
active: efflux inhibition (fraction of control) [9] 0.52 | inhibition [10] 112%
